PD-1 reverse act = activators reversing PD-1 mediated T-cell inhibition, primary screen, luminescence, primary human CD4 T cells, PD-L1 beads; CellTiter-Glo 96 h; activation, % (concentration not given with the values); 29,000 tested, under 10 active; AID 2316, 2010; call rule not given here;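 note: 0% = median vehicle wells and 100% = positive control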
NOMO-1 viab = NOMO-1 AML cell viability reduction, primary screen, STK33 inhibitor project, CellTiter-Glo luminescence. NOMO-1 AML viability, 72 h. inhibition, % (concentration not given with the values). 37,000 compounds, 7.5% hits; in the data active = inhibition above about 80%; inconclusive = no clear call, values can overlap the other calls
STK33 kin inh = STK33 kinase inhibitors, primary screen, biochemical, luminescence, ADP-Glo, MBP substrate | inhibition, % at 12.5 µM | Serine/threonine-protein kinase 33 (Homo sapiens), Q9BYT3 | AID 2322, 2010 | 27,000 compounds, 0.44% hits; in the data active = inhibition above about 20%; inconclusive = no clear call, values can overlap the other calls
Target sequence (Q9BYT3 whole entry, looked up): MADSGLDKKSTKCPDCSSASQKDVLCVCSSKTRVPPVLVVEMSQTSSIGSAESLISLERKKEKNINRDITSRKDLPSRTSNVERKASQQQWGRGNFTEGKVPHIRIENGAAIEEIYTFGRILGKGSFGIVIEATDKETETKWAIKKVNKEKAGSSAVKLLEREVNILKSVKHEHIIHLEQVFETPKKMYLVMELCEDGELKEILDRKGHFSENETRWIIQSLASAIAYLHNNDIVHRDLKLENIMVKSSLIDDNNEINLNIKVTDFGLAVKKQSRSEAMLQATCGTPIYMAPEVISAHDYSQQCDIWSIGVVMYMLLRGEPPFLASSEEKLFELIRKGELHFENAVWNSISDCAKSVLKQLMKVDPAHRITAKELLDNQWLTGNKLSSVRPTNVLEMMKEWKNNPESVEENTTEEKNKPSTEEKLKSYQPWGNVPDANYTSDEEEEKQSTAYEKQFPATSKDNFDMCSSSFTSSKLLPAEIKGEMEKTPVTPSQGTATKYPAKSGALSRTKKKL
An asterisk follows results filed as active; ? = inconclusive; / = not tested or not shown. This is one part of a sample in which hits are shown more often than they occur.

SMILES	PD-1 reverse act	NOMO-1 viab	STK33 kin inh
C[C@H]1CN([C@@H](C)CO)C(=O)c2cc(NC(=O)CCC(F)(F)F)ccc2O[C@@H]1CN(C)Cc1ccc2c(c1)OCO2	2.1	-3.3	0.8
COc1ccccc1CCNC(=O)c1cc(-c2cccs2)nc2ccccc12	/	35.7	2.7
C[C@@H]1CN([C@@H](C)CO)C(=O)c2cc(NC(=O)C3CC3)ccc2O[C@H]1CN(C)Cc1ccc(C(=O)Nc2ccccc2N)cc1	-3.2	30.7	/
C[C@@H]1CCCCO[C@@H](CN(C)C(=O)Nc2cccc3ccccc23)[C@@H](C)CN([C@H](C)CO)C(=O)c2cc(NS(=O)(=O)c3ccccc3)ccc2O1	-3.0	55.4	4.8
OC(CCN1CCCCC1)(c1ccccc1)C1CCCCC1 (stereo not given)	/	11.5	-7.6
C[C@H](CO)N1C[C@H](C)[C@@H](CN(C)Cc2ccc(C(F)(F)F)cc2)Oc2c(NC(=O)C3CCCCC3)cccc2C1=O	-1.8	99.4*	/
C[C@H](CO)N1C[C@H](C)[C@H](CN(C)C)Oc2ccc(NC(=O)Nc3ccc(C(F)(F)F)cc3)cc2CC1=O	/	41.4	2.3
C[C@@H]1CN([C@H](C)CO)C(=O)c2cc(NC(=O)CCN3CCOCC3)ccc2O[C@@H]1CN(C)CC1CC1	/	33.5	/
O=C1c2ccc(O)cc2C(=O)c2ccc(O)cc21	0.0	13.9	33.8*
O=C(COc1ccccc1[N+](=O)[O-])Nc1cccc(Cl)c1N1CCOCC1	-0.1	82.5*	3.9
C/C=C(\C)C(=O)O[C@H]1C=C(CO)C(=O)[C@H](OC(C)=O)[C@H]1C(C)C	-35.1	122.2*	1.3
C[C@H](CO)N1C[C@H](C)[C@H](CN(C)Cc2ccc(Cl)c(Cl)c2)Oc2ccc(NS(=O)(=O)c3ccc(F)cc3)cc2CC1=O	-0.4	107.3*	11.3
Cc1n[nH]c(C)c1C(=O)CC1(O)C(=O)N(Cc2ccccc2)c2ccccc21 (stereo not given)	2.2	5.2	-0.8
C[C@H](CO)N1C[C@H](C)[C@H](CN(C)C(=O)Nc2cccc3ccccc23)Oc2ncc(C#Cc3ccc(C(F)(F)F)cc3)cc2C1=O	/	/	2.0
CC(C)(C)C(=O)Nc1ccc2c(c1)C(=O)C(=O)c1ccccc1-2	-57.9	98.3*	-2.3
Cc1ccc(S(=O)(=O)N(C)C[C@H]2Oc3ccc(NS(=O)(=O)c4ccc(F)cc4)cc3CC(=O)N([C@@H](C)CO)C[C@H]2C)cc1	-2.2	-1.9	-0.1
C[C@H](CO)N1C[C@H](C)[C@H](CN(C)C(=O)Nc2ccc3c(c2)OCO3)Oc2c(NC(=O)Nc3ccc(C(F)(F)F)cc3)cccc2C1=O	-2.9	114.5*	/
Cc1noc(C)c1S(=O)(=O)Nc1ccc2c(c1)C(=O)N([C@H](C)CO)C[C@H](C)[C@H](CN(C)Cc1ccc(C(=O)Nc3ccccc3N)cc1)O2	-2.4	108.3*	/
COc1ccc(NC(=O)CSc2nc3ccc([N+](=O)[O-])cc3[nH]2)cc1	/	27.5	1.0
COc1ccc(S(=O)(=O)N(C)C[C@H]2Oc3ccc(NS(C)(=O)=O)cc3C(=O)N([C@H](C)CO)C[C@@H]2C)cc1	1.2	-7.3	/
Fc1cccc(Cl)c1CSc1ccccc1C1=NCCCN1	2.2	15.4	/
C[C@@H]1CN([C@H](C)CO)C(=O)Cc2cc(NS(=O)(=O)c3cn(C)cn3)ccc2O[C@@H]1CN(C)C(=O)NC1CCCCC1	0.9	-8.2	-0.3
C=C[C@@]1(C)CCC2=C(C1)C(=O)CC1[C@](C)(C(=O)O)CCC[C@]21C (stereo not given in full)	2.7	17.0	-2.2
C[C@H]1CN([C@@H](C)CO)C(=O)Cc2cc(NC(=O)Nc3ccc(C(F)(F)F)cc3)ccc2O[C@H]1CN(C)S(=O)(=O)c1cn(C)cn1	-0.4	125.3*	-0.3
CC(C)[N+]1(C)C2CC[C@@H]1CC(OC(=O)C(CO)c1ccccc1)C2 (stereo not given in full)	/	14.7	-8.4
Cc1ccc(NC(=O)CN(c2cc(Cl)c(Cl)cc2Cl)S(C)(=O)=O)cc1Cl	0.0	84.5*	-4.1
C[C@H]1CN([C@@H](C)CO)C(=O)Cc2cc(NS(=O)(=O)c3ccc(Cl)cc3)ccc2O[C@H]1CN(C)Cc1ccc(Cl)c(Cl)c1	1.5	97.2*	-1.2
